The list is not random: actives were taken first. Their share in the collection is about 18%.
DT40 TDP1 no CPT = qHTS for Inhibitors of human tyrosyl-DNA phosphodiesterase 1 (TDP1): qHTS in cells in absence of CPT. 15% of 420,000 active. Potency, µM (series often up to 46.2 µM), for the others: top-dose activity change, negative = growth inhibition, usual class: inhibitors. AID 686978, 2013. DT40 Tdp1-/- hTDP1 cells, no CPT, ATP luminescence, 48 h; also: nearly all actives have a fitted effect of over 55% in size
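Growth of hTDP1-complemented DT40 Tdp1-knockout cells is measured by ATP luminescence after at least 48 hr compound exposure at 37 °C, with DMSO substituting for the 20 nM CPT used in the parallel screen.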
TDP1 block = blocks human tyrosyl-DNA phosphodiesterase 1 | recombinant TDP1, AlphaScreen DNA substrate cleavage | 0.28% of 350,000 active | Potency, µM (doses to about 130 µM), for the others: at the top dose activity change, negative = inhibition, hits mostly inhibitors | AID 485290 | Q9NUW8; also: nearly all actives have a fitted effect of over 40% in size
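Signal: AlphaScreen proximity between streptavidin donor and anti-FITC acceptor beads on intact substrate. Reaction: Tdp1 1 nM, substrate 15 nM final, 5 min RT after 15 min compound preincubation.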
TDP1 cell CPT = growth inhibition of DT40 Tdp1-/-;hTDP1 cells with camptothecin (screen for TDP1 inhibitors); 12% of 420,000 active; Potency, µM (highest dose often 46.2 µM), inactives show top-dose activity change, negative = growth inhibition, hits mostly inhibitors; chicken DT40 Tdp1-/-;hTDP1 cells + 20 nM CPT, ATP luminescence, 48 h; AID 686979; also: nearly all actives have a fitted effect of over 55% in size
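Chicken DT40 Tdp1-/- cells stably complemented with human TDP1 were seeded at 400 cells/well in medium containing 20 nM camptothecin, exposed to pin-transferred compounds, and grown at 37 °C for at least 48 hr. Viability was read as ATP luminescence.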
GCN5L2 inh = inhibitors of human GCN5L2 histone acetyltransferase; GCN5L2 HAT assay, ThioGlo1 CoA-SH fluorescence; Q92830; Potency, µM (titrated, usually from 58.9 µM), inactives show at the top dose activity change, negative = inhibition, most hits filed as inhibitors; 0.21% of 390,000 active; AID 504327
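ThioGlo1-coupled HAT assay: 20nM GCN5L2, 70uM acetyl-CoA, 75uM H3(1-25) peptide, pH 7.5. Fluorescence read at 340/540nm at start and after 20 min at room temperature.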
PLK1 PBD inh = PLK1 (human) polo-box domain binding inhibition; P53350; Plk1 PBD binding of FITC phosphopeptide, fluorescence polarization; Potency, µM, inactives show max response, negative = inhibition, most hits filed as inhibitors; 2.8% of 360,000 active; also: series mostly up to about 57 µM; nearly all actives have a fitted effect of over 65% in size
VDR inhibitor = blocks the human vitamin D receptor; P11473; VDR-SRC2-3 peptide fluorescence polarization, 2 h; Potency, µM, inactives show max response, negative = inhibition, most hits filed as inhibitors; 0.93% of 400,000 active
Target sequence (P11473 whole entry, looked up): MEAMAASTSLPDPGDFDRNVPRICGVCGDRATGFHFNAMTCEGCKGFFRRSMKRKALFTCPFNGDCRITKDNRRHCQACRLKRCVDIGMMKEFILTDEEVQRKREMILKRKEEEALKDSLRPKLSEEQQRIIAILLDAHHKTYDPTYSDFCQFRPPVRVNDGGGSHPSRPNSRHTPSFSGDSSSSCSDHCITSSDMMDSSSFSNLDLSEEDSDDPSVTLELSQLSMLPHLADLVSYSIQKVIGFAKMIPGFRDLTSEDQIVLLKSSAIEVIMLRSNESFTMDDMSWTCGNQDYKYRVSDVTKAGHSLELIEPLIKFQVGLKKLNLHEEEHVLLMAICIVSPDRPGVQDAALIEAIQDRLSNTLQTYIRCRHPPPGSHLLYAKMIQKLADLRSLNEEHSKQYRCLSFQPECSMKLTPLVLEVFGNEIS
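Compounds are added to VDR with labelled SRC2-3 coactivator peptide and held 2 h at room temperature. Inhibition of the VDR–peptide interaction is then read as a change in fluorescence polarization.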
* marks the source's active call; other numbers are inactive results; [ ] = remark or other dose. Calls follow the shape of the dose curve; as a rule, active = well fitted curve in the direction sought with a large enough effect; inconclusive = small, poorly fitted or top-dose-only effect, or another doubt; inactive = no such curve, though single readings can be large; an effect the other way counts as inactive or inconclusive. % is scaled to controls: 0 for no effect and ±100 for the full control effect; potency is read from the fitted curve at half-maximal effect.

CCOP(=O)(OCC)c1nc(Cc2ccccc2)oc1NCc1ccccc1 was read as DT40 TDP1 no CPT inconclusive, TDP1 block 5%, TDP1 cell CPT inconclusive, GCN5L2 inh inconclusive, PLK1 PBD inh -11% and VDR inhibitor -8%.
`O=C(c1ccc(CS(=O)c2ccccc2Cl)o1)N1CCN(c2ccccn2)CC1` (stereo not given) gave DT40 TDP1 no CPT 2.1µM*, TDP1 block 5%, TDP1 cell CPT 3.7µM*, GCN5L2 inh inconclusive, PLK1 PBD inh -4% and VDR inhibitor -5%.
CCOc1ccc(NC(=O)CN(C)C(=O)c2cc(C3CC3)nn2-c2ccccc2)cc1OCC was read as DT40 TDP1 no CPT inconclusive, TDP1 block 1%, TDP1 cell CPT inconclusive, GCN5L2 inh -2%, PLK1 PBD inh 1% and VDR inhibitor -4%.
Screening Cc1ccc2c(c1)c1ccc3c(c1n2C)C(=O)C=CC3=O returned DT40 TDP1 no CPT 0.58µM*, TDP1 block 10%, TDP1 cell CPT 0.52µM*, GCN5L2 inh -25%, PLK1 PBD inh 19µM* and VDR inhibitor 50µM*.
For O=c1cnn(-c2ccccc2)c(-c2ccccc2)c1 the results were DT40 TDP1 no CPT 18µM*, TDP1 block 0%, TDP1 cell CPT inconclusive, GCN5L2 inh 1%, PLK1 PBD inh -6% and VDR inhibitor -6%.
For CCCN1CCC(=O)N([C@H](CSc2ccc(OC)cc2)CC(C)C)CC1 the results were DT40 TDP1 no CPT inconclusive, TDP1 block 5%, TDP1 cell CPT inconclusive, GCN5L2 inh -6%, PLK1 PBD inh inconclusive and VDR inhibitor -3%.
OC(c1ccc(F)cc1)c1nc(-c2cccs2)cs1 (stereo not given) was read as DT40 TDP1 no CPT inconclusive, TDP1 cell CPT -29% and PLK1 PBD inh 4%.
Screening COc1ccc(N2CCN(C(=O)c3cc4c(=O)n(Cc5cccnc5)ccc4nc3C)CC2)cc1 returned DT40 TDP1 no CPT -28%, TDP1 block 8%, TDP1 cell CPT -25%, GCN5L2 inh -5% and VDR inhibitor 2%.
Screening Cc1cccc(C(=O)NNC(=O)c2ccc(Cl)cc2)c1O returned DT40 TDP1 no CPT 21µM*, TDP1 block 4%, TDP1 cell CPT inconclusive, GCN5L2 inh -2%, PLK1 PBD inh -10% and VDR inhibitor -19%.
Screening CCN(CC)CCn1c(=O)n(-c2ccc(Cl)cc2)c(=O)c2c3c(sc21)CN(C)CC3 returned DT40 TDP1 no CPT 21µM*, TDP1 cell CPT 29µM*, GCN5L2 inh -9%, PLK1 PBD inh -10% and VDR inhibitor inconclusive.
CCCCC1CN(CCNC(=O)c2ccccn2)Cc2ccccc2O1 (stereo not given) was read as DT40 TDP1 no CPT -4% and TDP1 cell CPT 11%[9.04 µM].
`CC(C)(CO)[C@@H](O)C(=O)NCCCC(=O)O` gave DT40 TDP1 no CPT -8% and TDP1 cell CPT 0%.
`CCN(CC)C(=O)C1=C(C)N(Cc2ccc(F)cc2)C(=O)C(CC(=O)NCCCCc2ccccc2)C1` (stereo not given) gave DT40 TDP1 no CPT 21µM*, TDP1 cell CPT inconclusive and PLK1 PBD inh -8%.
For COc1cc(N(C)C)ccc1/C=C1\C=Cc2ccccc21 the results were DT40 TDP1 no CPT 16µM* and TDP1 cell CPT inconclusive.
For CC(=O)NCCNc1nc(-c2ccccc2C)nc2ccccc12 the results were DT40 TDP1 no CPT -24%, TDP1 cell CPT -26%, GCN5L2 inh -9% and VDR inhibitor -2%.
Screening COc1ccccc1-c1ccnc(-n2ncc(C(=O)N(C)C(C)c3ccon3)c2C2CC2)n1 (stereo not given) returned DT40 TDP1 no CPT -23% and TDP1 cell CPT -11%[9.04 µM].
`CCOC(=O)C1CCN(C(=O)COC(=O)c2ccc3[nH]c4c(c3c2)CCCC4)CC1` gave DT40 TDP1 no CPT 12µM*, TDP1 cell CPT 13µM*, GCN5L2 inh -2%, PLK1 PBD inh 5% and VDR inhibitor -24%.
N/C(=N\OC(=O)Nc1ccccc1)c1ncc([N+](=O)[O-])s1 was read as DT40 TDP1 no CPT 8.2µM*, TDP1 cell CPT 3.3µM*, GCN5L2 inh -9%, PLK1 PBD inh -22% and VDR inhibitor 11%.
`CCCn1ccc2c(OCC(=O)NCc3ccc(C)cc3)cccc2c1=O` gave DT40 TDP1 no CPT inconclusive, TDP1 block 8%, TDP1 cell CPT -20%, GCN5L2 inh -6% and VDR inhibitor 2%.
Screening CCOC(=O)C1=C(C)N=c2s/c(=C\c3ccc(O)c([N+](=O)[O-])c3)c(=O)n2C1c1ccccc1OC (stereo not given) returned DT40 TDP1 no CPT 18µM*, TDP1 cell CPT -17%, GCN5L2 inh -2%, PLK1 PBD inh inconclusive and VDR inhibitor -2%.
`COc1ccc(CN2C(=O)C(CC(C)C)Nc3ncnc(N4CCN(c5ccccc5)CC4)c32)cc1` (stereo not given) gave DT40 TDP1 no CPT inconclusive, TDP1 block 3%, TDP1 cell CPT 18µM*, GCN5L2 inh -8%, PLK1 PBD inh -15% and VDR inhibitor -2%.
Screening CCc1cc2c(SCC(=O)c3ccc(C)cc3)ncnc2s1 returned DT40 TDP1 no CPT inconclusive, TDP1 cell CPT inconclusive, GCN5L2 inh 0%, PLK1 PBD inh 30µM* and VDR inhibitor 8%.
`CC1C(=O)N(Cc2cn(CC3CCCCC3)nn2)CCS(=O)(=O)N1Cc1ccc(-c2ccc(Cl)cc2)cc1` (stereo not given) gave DT40 TDP1 no CPT 8.2µM*, TDP1 cell CPT 16µM* and PLK1 PBD inh -5%.
`Cn1cccc1C1NC(=O)c2c(sc3c2CCC(C(C)(C)C)C3)N1` (stereo not given) gave DT40 TDP1 no CPT 18µM*, TDP1 block 5%, TDP1 cell CPT -30%, GCN5L2 inh -3%, PLK1 PBD inh -10% and VDR inhibitor 17%.
For CC(=O)N1CCN(c2nc3ccc([N+](=O)[O-])cc3s2)CC1 the results were DT40 TDP1 no CPT inconclusive, TDP1 block 5%, TDP1 cell CPT inconclusive, GCN5L2 inh -19%, PLK1 PBD inh -6% and VDR inhibitor -25%.

Screening data from PubChem.
